Inconclusive results are not listed. Values without a mark were called inactive. The source made the active and inactive calls. The call rests on the fitted dose curve; in most records, active means well fitted inhibition curve with a large enough effect; inconclusive means small, poorly fitted or top-dose-only effect; inactive means flat fitted curve, though single readings scatter.
The compounds below were run against Calcium and integrin-binding protein 1 (Homo sapiens) (UniProt Q99828) (assay: Primary qHTS for Identification of Calcium Integrin Binding Protein 1 (CIB1) Competitor (AID 1508620;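 on activity change, negative = inhibition: GST tagged CIB1 binding a fluorescein labelled alphaIIb integrin peptide tracer; top concentration of the series differs between compounds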)). Settings: CIB1-GST / FITC-alphaIIb peptide fluorescence polarization; series mostly up to 114 µM; activity change, negative = inhibition: at the top concentration.
Chain of Calcium and integrin-binding protein 1 (Homo sapiens) (Q99828 whole entry, looked up): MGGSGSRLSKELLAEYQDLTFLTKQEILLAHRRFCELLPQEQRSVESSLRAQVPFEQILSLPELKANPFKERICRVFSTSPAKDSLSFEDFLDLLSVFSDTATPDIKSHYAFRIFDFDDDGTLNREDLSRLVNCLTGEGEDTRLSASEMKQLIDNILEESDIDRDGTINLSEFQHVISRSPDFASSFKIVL
How it was run: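 CIB1-GST (1 uM final) and compound incubated 15 min at room temperature before adding FITC-alphaIIb peptide tracer (100 nM final). Competition for binding read by fluorescence polarization (ex 480, em 540) after another 15 min at room temperature.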
On the % scale 0 is the no-effect control and ±100 the full control effect; potency means the concentration at half of the fitted maximal effect.

In order of rising “activity change, negative = inhibition” value:
1. O=C(Cc1ccc(Cl)c(Cl)c1)Nc1ccc(S(=O)(=O)Nc2cncnc2)cc1  -19.8%
2. Cc1cc(NS(=O)(=O)c2ccc(C(=O)NCc3ccc(Cl)c(Cl)c3)cc2)no1  -17.7%
3. COc1ccc(-c2nc3ccccc3c(=O)n2Cc2ccco2)cc1COc1ccc(NC(C)=O)cc1  -10.3%
4. O=C(Cc1ccc(Cl)c(Cl)c1)Nc1ccc([S+](=O)([O-])Nc2ncn[nH]2)cc1  -10.3%
5. C#CCOc1ccc(-c2no[n+]([O-])c2C#N)cc1  -6%
6. COc1ccc(C[C@@H](NS(=O)(=O)c2ccc(C(=O)O)cc2)C(=O)O)cc1  -5.33%
7. CC(C)(C)OC(=O)Cc1nnc(-c2nc3ccccc3[nH]2)o1  -4.45%
8. COc1cccc(CNc2ccc(S(=O)(=O)Nc3cccnc3)cc2)c1O  -4%
9. CCCCN(CCCNC(=S)NCCCc1cnc[nH]1)c1ccc(Br)cn1  -3.53%
10. CC(C)(C)OC(=O)Cc1nnc(CNC(=O)c2ccccc2)s1  -3.48%
11. O=c1c2ccccc2nc2sc(Nc3ccc(Oc4ccccc4)cc3)nn12  -3.35%
12. COc1ccc(-c2ccc3ncnc(NCCc4cnc[nH]4)c3c2)cc1OC  -3.1%
13. COc1cccc(C2c3c(ncn(CCCN4CCOCC4)c3=N)Oc3ccc4ccccc4c32)c1 (stereo not given)  -2.17%
14. O=C1CCCC2=C1C(c1cccc(Cl)c1)N=C(Nc1nc3ccccc3o1)N2 (stereo not given)  -1.97%
15. FC(F)(F)c1ccccc1-c1nc(NCC23CC4CC(CC(C4)C2)C3)c2ccccc2n1  -0.432%
16. COc1ccc(C2C3=C(N=CN(CCN4CCOCC4)C3N)Oc3ccccc32)cc1OC (stereo not given)  -0.303%
17. COc1ccc(-c2ccc(NC(=O)c3cccs3)cn2)cc1  0.114%
18. CCCCN(C)C(=O)Cn1nc(-c2ccc(OC)cc2)ccc1=O  0.31%
19. Cc1nnc(-c2cnn(C)c2N)n1CCCn1cccc1  1.25%
20. Cc1cc(C)nc(NC(=S)N2CCN(c3ncc(Cl)cc3Cl)CC2)c1  1.26%
21. CS(=O)(=O)c1ccccc1-c1csc(N2CCC(C(N)=O)CC2)n1  1.27%
22. Cc1ccnc(NC(=S)N2CCC(Nc3cccc(C(F)(F)F)c3)CC2)c1  1.47%
23. NC(=O)c1ccc(-c2noc(-c3ccccc3F)n2)cc1  1.67%
24. CNc1oc(-c2ccc3c(c2)OCCO3)nc1C#N  1.76%
25. CC(C)Oc1cccc(-c2cnc(N3CCC(C(N)=O)CC3)s2)c1  1.76%
26. O=S(=O)(c1ccc2c(c1)OCCO2)N1CCN(S(=O)(=O)c2ccc(Cl)cc2F)CC1  1.96%
27. O=C(NCc1ccc(F)cc1)n1cc(P(=S)(c2ccccc2)c2ccccc2)c2ccccc21  2.15%
28. Cc1ccc(S(=O)(=O)N(C)c2cccc3cccnc23)cc1  2.24%
29. CC(=O)Nc1ccccc1OC1=N[S+](=O)([O-])c2ccccc21  2.47%
30. Cc1cnc(-c2ccccc2C(C)C)nc1NCC1CCN(c2cccnc2)C1 (stereo not given)  2.78%
31. Cc1ccccc1-c1csc2ncnc(Sc3nnnn3C)c12  2.94%
32. CCOc1ccccc1-c1nnc2n1N=C(c1ccc(OC)cc1)CS2  3.14%
33. O=C(Nc1ccc2ccccc2c1)Nc1nnc(-c2ccccc2)s1  5.36%
34. CC(=O)c1ccc(N2CCN(S(=O)(=O)c3ccc4c(c3)CC(C)N4C(C)=O)CC2)cc1 (stereo not given)  6.13%
35. Cc1ccc2nc3sc(C(=O)Nc4ccc(F)cc4)cc3cc2c1  6.16%
36. COc1ccc(S(=O)(=O)N2CCN(S(=O)(=O)c3c(F)cccc3F)CC2)cc1  6.24%
37. Cc1cnc(-c2ccccc2C(C)O)nc1NCC1CCN(c2cccnc2)CC1 (stereo not given)  9.82%
38. Cc1ccc(OCCn2c(CCNC(=O)c3ccc(Br)cc3)nc3ccccc32)cc1  21.4%

Cc1ccc(OCCn2c(CCNC(=O)C3CCCCC3)nc3ccccc32)cc1 was tested, and the Potency was “inactive”.
For CC(=O)Nc1sc2c(c1-c1nc3ccccc3s1)CCN(C1COC1)C2, the Potency was 14.1 µM (active).

From PubChem BioAssay (NCATS)
